Article PMC8384837, “Expanding the binding specificity for RNA recognition by a PUF domain”
Changes are numbered by the printed parent chain.

What was measured:
Test in all cases: yeast three-hybrid, YBZ-1, SC-Leu-His + 0.5 mM 3-AT, 4 days
Conditions in all cases: tags: N-Gal4 AD-HA kept; label: inside an RPR1-promoter hybrid RNA with tandem MS2 sites; ssRNA
PUM1 PUF domain R5-QNG = PUM1 PUF domain R5-QNG (Homo sapiens, UniProt Q14671 828-1176, C1007Q;R1008N;Q1011G)
Summary of the method: (§1)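 The interaction score is the log change in how often each variant appears, from input to selection. Frequencies came from PCR-amplified, Illumina-sequenced repeat regions of Pumilio-1 PUF domain libraries grown in strain YBZ-1 (LexA–MS2 coat fusion, HIS3 reporter) alongside matching RNA elements. Input plates were SC-Leu and selection plates were SC-Leu-His + 0.5 mM 3-AT, each for four days, and the log2 calculation used a pseudocount of 1 where a variant was absent.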

PUM1 PUF domain R5-KQT = PUM1 PUF domain R5-KQT (Homo sapiens, UniProt Q14671 828-1176, C1007K;R1008Q;Q1011T)
PUM1 PUF domain R5-KQT, sequence (Q14671 828-1176 C1007K/R1008Q/Q1011T): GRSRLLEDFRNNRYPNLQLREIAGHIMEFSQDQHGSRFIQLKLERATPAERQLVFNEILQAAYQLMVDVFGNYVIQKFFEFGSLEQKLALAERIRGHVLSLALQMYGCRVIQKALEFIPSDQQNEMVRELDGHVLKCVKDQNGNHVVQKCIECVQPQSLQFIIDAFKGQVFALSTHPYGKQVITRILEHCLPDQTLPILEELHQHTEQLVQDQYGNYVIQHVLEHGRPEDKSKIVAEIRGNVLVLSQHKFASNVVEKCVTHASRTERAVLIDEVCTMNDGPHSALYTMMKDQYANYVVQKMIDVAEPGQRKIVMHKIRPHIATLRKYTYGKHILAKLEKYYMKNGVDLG
Summary of the method: as §1

PUM1 PUF domain R7-KGG = PUM1 PUF domain R7-KGG (Homo sapiens, UniProt Q14671 828-1176, S1079K;N1080G;E1083G)
Summary of the method: as §1

PUM1 PUF domain R4-AFP = PUM1 PUF domain R4-AFP (Homo sapiens, UniProt Q14671 828-1176, N971A;H972F;Q975P)
PUM1 PUF domain R4-AFP, sequence (Q14671 828-1176 N971A/H972F/Q975P): as the sequence (Q14671 828-1176 C1007K/R1008Q/Q1011T) above, with N144A, H145F, Q148P, K180C, Q181R, T184Q counted along it
Summary of the method: as §1

PUM1 PUF domain R4-VNA = PUM1 PUF domain R4-VNA (Homo sapiens, UniProt Q14671 828-1176, N971V;H972N;Q975A)
Summary of the method: as §1

PUM1 PUF domain R8-RCK = PUM1 PUF domain R8-RCK (Homo sapiens, UniProt Q14671 828-1176, N1122R;Y1123C;Q1126K)
Summary of the method: as §1

PUM1 PUF domain R6-SWE = biological target: T1, PUM1 PUF domain R6-SWE (Homo sapiens, UniProt Q14671 828-1176, N1043S;Y1044W;Q1047E)
T1 sequence: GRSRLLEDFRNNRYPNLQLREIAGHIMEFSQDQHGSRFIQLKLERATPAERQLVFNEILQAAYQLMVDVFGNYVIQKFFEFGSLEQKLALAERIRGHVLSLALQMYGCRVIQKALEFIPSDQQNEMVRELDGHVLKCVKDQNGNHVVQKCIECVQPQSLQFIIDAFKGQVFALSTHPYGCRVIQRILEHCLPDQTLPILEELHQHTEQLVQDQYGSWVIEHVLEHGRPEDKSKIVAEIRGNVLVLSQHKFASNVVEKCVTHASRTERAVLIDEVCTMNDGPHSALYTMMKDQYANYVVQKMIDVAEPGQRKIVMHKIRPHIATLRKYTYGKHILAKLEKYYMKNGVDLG
Summary of the method: as §1

PUM1 PUF domain R1-SRR = PUM1 PUF domain R1-SRR (Homo sapiens, UniProt Q14671 828-1176, Q867R)
Summary of the method: as §1

PUM1 PUF domain R1-GVR = PUM1 PUF domain R1-GVR (Homo sapiens, UniProt Q14671 828-1176, S863G;R864V;Q867R)
Summary of the method: as §1

PUM1 PUF domain R6-FRL = biological target: T2, PUM1 PUF domain R6-FRL (Homo sapiens, UniProt Q14671 828-1176, N1043F;Y1044R;Q1047L)
T2 sequence: T1 sequence with S216F, W217R, E220L
Summary of the method: as §1

Sequence: GGCUAGAACUAGUGGAUCCCCCGGCGCCCGGCGGCUCGAGCCCGGGUAAGUGUUAAUAGUCUGCAUGCCGCCGGGCGCCAUGCCUGCAGGUCGACUCUAGAAAACAUG
- binding signal (PUM1 PUF domain R5-QNG): 2.88 log2 enrichment (interaction score)
- binding signal (PUM1 PUF domain R5-KQT): 2.84 log2 enrichment (interaction score)

Sequence: GGCUAGAACUAGUGGAUCCCCCGGCGCCCGGCGGCUCGAGCCCGGGUAAGUUUAAAUAGUCUGCAUGCCGCCGGGCGCCAUGCCUGCAGGUCGACUCUAGAAAACAUG
- binding signal (PUM1 PUF domain R7-KGG): 2.69 log2 enrichment (interaction score)

Sequence: GGCUAGAACUAGUGGAUCCCCCGGCGCCCGGCGGCUCGAGCCCGGGUAAGUGUAUAUAGUCUGCAUGCCGCCGGGCGCCAUGCCUGCAGGUCGACUCUAGAAAACAUG
- binding signal (PUM1 PUF domain R4-AFP): 5 log2 enrichment (interaction score)
- binding signal (PUM1 PUF domain R4-VNA): 3.11 log2 enrichment (interaction score)

Sequence: GGCUAGAACUAGUGGAUCCCCCGGCGCCCGGCGGCUCGAGCCCGGGUAAGCGUAAAUAGUCUGCAUGCCGCCGGGCGCCAUGCCUGCAGGUCGACUCUAGAAAACAUG
- binding signal (PUM1 PUF domain R8-RCK): 2.23 log2 enrichment (interaction score)

Sequence: GGCUAGAACUAGUGGAUCCCCCGGCGCCCGGCGGCUCGAGCCCGGGUAAGUGAAAAUAGUCUGCAUGCCGCCGGGCGCCAUGCCUGCAGGUCGACUCUAGAAAACAUG
- binding signal (PUM1 PUF domain R6-SWE): 4.09 log2 enrichment (interaction score)

Sequence: GGCUAGAACUAGUGGAUCCCCCGGCGCCCGGCGGCUCGAGCCCGGGUAAGUGUAAAUCGUCUGCAUGCCGCCGGGCGCCAUGCCUGCAGGUCGACUCUAGAAAACAUG
- binding signal (PUM1 PUF domain R1-SRR): 3.51 log2 enrichment (interaction score)
- binding signal (PUM1 PUF domain R1-GVR): 3.35 log2 enrichment (interaction score)

Sequence: GGCUAGAACUAGUGGAUCCCCCGGCGCCCGGCGGCUCGAGCCCGGGUAAGUGUCAAUAGUCUGCAUGCCGCCGGGCGCCAUGCCUGCAGGUCGACUCUAGAAAACAUG
- binding signal (PUM1 PUF domain R5-KQT): 4.51 log2 enrichment (interaction score)

Sequence: GGCUAGAACUAGUGGAUCCCCCGGCGCCCGGCGGCUCGAGCCCGGGUAAGUGUACAUAGUCUGCAUGCCGCCGGGCGCCAUGCCUGCAGGUCGACUCUAGAAAACAUG
- binding signal (PUM1 PUF domain R4-AFP): 6.13 log2 enrichment (interaction score)
- binding signal (PUM1 PUF domain R4-VNA): 1.65 log2 enrichment (interaction score)

Sequence: GGCUAGAACUAGUGGAUCCCCCGGCGCCCGGCGGCUCGAGCCCGGGUAAGUGGAAAUAGUCUGCAUGCCGCCGGGCGCCAUGCCUGCAGGUCGACUCUAGAAAACAUG
- binding signal (PUM1 PUF domain R6-SWE): 4.47 log2 enrichment (interaction score)

Sequence: GGCUAGAACUAGUGGAUCCCCCGGCGCCCGGCGGCUCGAGCCCGGGUAAGUGUAAAUUGUCUGCAUGCCGCCGGGCGCCAUGCCUGCAGGUCGACUCUAGAAAACAUG
- binding signal (PUM1 PUF domain R1-SRR): 1.58 log2 enrichment (interaction score)
- binding signal (PUM1 PUF domain R1-GVR): 2.24 log2 enrichment (interaction score)

Sequence: GGCUAGAACUAGUGGAUCCCCCGGCGCCCGGCGGCUCGAGCCCGGGUAAGUGUAAAUAGUCUGCAUGCCGCCGGGCGCCAUGCCUGCAGGUCGACUCUAGAAAACAUG
- binding signal (PUM1 PUF domain R4-AFP): 3.88 log2 enrichment (interaction score)
- binding signal (PUM1 PUF domain R6-FRL): 2.93 log2 enrichment (interaction score)
- binding signal (PUM1 PUF domain R5-KQT): 2.17 log2 enrichment (interaction score)
